From PubChem BioAssay (Tox21)
Results filed as inconclusive are left out. Active and inactive are the calls of the source. Unless noted, calls follow the shape of the dose curve; as a rule, active = well fitted curve in the direction sought with a large enough effect in the repeat runs; inconclusive = weak or mixed curves; inactive = no such curve, though single readings can be large; an effect the other way counts as inactive or inconclusive.

What was measured:
[1] = qHTS assay to identify small molecule antagonists of the thyroid receptor (TR) signaling pathway - cell viability counter screen (AID 743064); also: nearly all actives have a fitted effect of over 50% in size
Outline: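 Compounds were tested on GH3.TRE-Luc cells in the presence of T3 at 1 nM final. Following 23.5 h at 37 °C, cell viability was quantified by CellTiter-Fluor.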

[2] = qHTS assay to identify small molecule antagonists of the thyroid receptor (TR) signaling pathway (AID 743065); also: series mostly up to about 70 µM; nearly all actives have a fitted effect of over 55% in size
Outline: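 GH3.TRE-Luc rat pituitary cells (two TREs driving luciferase) were dosed with compound, then stimulated with 1 nM T3 (final) for 23.5 h at 37 C. ONE-Glo luminescence was the read-out, with CellTiter-Fluor fluorescence as the cytotoxicity counter-screen.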

[3] = system: thyroid hormone receptor (rat, GH3 cells); assay: qHTS assay to identify small molecule agonists of the thyroid receptor (TR) signaling pathway (AID 743066; calls by dose curve)
[4] = biological target: Estrogen receptor (Homo sapiens) (UniProt P03372); assay: qHTS assay to identify small molecule antagonists of the estrogen receptor alpha (ER-alpha) signaling pathway (AID 743069; active = well fitted curve in the direction sought with a large enough effect in the signal ratio in the repeat runs, not every such curve was filed as active; the % refers to the signal ratio)
Estrogen receptor (Homo sapiens), sequence (P03372 whole entry, looked up): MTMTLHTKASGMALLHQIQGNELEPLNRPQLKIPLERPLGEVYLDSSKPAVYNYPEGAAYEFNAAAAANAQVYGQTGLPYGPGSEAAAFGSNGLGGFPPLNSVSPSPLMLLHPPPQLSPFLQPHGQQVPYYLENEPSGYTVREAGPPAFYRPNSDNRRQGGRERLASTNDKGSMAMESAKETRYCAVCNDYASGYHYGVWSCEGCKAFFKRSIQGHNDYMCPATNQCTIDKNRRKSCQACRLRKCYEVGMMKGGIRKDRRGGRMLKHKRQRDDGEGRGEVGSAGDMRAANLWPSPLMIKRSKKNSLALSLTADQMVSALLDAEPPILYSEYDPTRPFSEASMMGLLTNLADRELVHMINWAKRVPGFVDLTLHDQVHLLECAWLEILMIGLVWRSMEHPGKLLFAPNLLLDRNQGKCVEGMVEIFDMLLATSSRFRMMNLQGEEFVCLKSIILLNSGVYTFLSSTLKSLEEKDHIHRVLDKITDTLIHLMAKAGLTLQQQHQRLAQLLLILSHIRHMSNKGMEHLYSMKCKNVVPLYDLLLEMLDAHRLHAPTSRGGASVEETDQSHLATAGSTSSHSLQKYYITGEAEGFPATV
Outline: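 HEK293 ER-alpha-UAS-bla GripTite cells, held overnight in 2% charcoal-stripped FBS, 5,000 cells/well, preincubated 4 h, then compound plus 17beta-estradiol for 18 h at 37C. Beta-lactamase read by LiveBLAzer B/G FRET substrate, 2 h at room temperature.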

[5] = qHTS assay to identify small molecule antagonists of the estrogen receptor alpha (ER-alpha) signaling pathway - cell viability counter screen (AID 743074; calls by dose curve;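 also: HEK293 cells carrying ER-alpha-UAS-bla reporter stimulated with 17beta-estradiol; nearly all actives have a fitted effect of over 45% in size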)
[6] = biological target: Estrogen receptor (Homo sapiens) (UniProt P03372); assay: qHTS assay to identify small molecule agonists of the estrogen receptor alpha (ER-alpha) signaling pathway (AID 743075; calls by dose curve)
[7] = biological target: Estrogen receptor (Homo sapiens) (UniProt P03372); assay: qHTS assay to identify small molecule agonists of the estrogen receptor alpha (ER-alpha) signaling pathway using the BG1 cell line (AID 743079); also: nearly all actives have a fitted effect of over 20% in size
[8] = qHTS assay to identify small molecule antagonists of the estrogen receptor alpha (ER-alpha) signaling pathway using the BG1 cell line (AID 743080; calls by dose curve;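 also: BG1 cells stimulated with 17beta-estradiol alongside compound; series mostly up to about 70 µM; nearly all actives have a fitted effect of over 25% in size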)
Outline: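 BG1-Luc-4E2 cells (endogenous full-length ER-alpha, 4xERE luciferase) hormone-starved 5 days in charcoal-stripped FBS, plated 4,000/well for 24 h, then compound plus 17beta-estradiol for 21.5 h at 37 C; ONE-Glo luminescence read.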

[9] = qHTS assay to identify small molecule antagonists of the estrogen receptor alpha (ER-alpha) signaling pathway using the BG1 cell line - cell viability counter screen (AID 743081);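 also: compound given together with 17beta-estradiol as the ER stimulus; series mostly up to about 70 µM; nearly all actives have a fitted effect of over 45% in size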
Aromatase (Homo sapiens) = Aromatase (Homo sapiens) (UniProt P11511); assay: qHTS assay to identify aromatase inhibitors (AID 743083); also: series mostly up to about 70 µM; nearly all actives have a fitted effect of over 55% in size
Aromatase (Homo sapiens), sequence (P11511 whole entry, looked up): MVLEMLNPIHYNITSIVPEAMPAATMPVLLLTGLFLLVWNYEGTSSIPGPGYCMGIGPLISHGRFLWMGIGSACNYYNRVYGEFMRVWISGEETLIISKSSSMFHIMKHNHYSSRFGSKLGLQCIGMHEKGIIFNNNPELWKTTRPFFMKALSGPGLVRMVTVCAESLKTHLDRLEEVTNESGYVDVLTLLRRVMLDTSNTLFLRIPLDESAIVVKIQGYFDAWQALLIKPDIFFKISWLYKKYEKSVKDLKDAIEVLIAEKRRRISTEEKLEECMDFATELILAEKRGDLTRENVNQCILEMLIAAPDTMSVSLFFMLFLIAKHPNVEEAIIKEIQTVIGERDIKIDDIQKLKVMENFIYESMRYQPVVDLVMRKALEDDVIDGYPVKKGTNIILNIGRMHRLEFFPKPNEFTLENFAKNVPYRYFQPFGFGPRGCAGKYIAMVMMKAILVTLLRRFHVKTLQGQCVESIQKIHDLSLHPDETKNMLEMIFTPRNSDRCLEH

Measured: Potency

CC1OCCC1=O (stereo not drawn)
inactive: all assays above

Cc1ccc(C(=O)O)cc1[N+](=O)[O-]
inactive: all assays above

CC1=C(O)C(=O)C(C)O1 (stereo not drawn)
inactive: all assays above

CCCCCc1cccc(=O)o1
inactive: all assays above

CC/C(C)=N\O[Si](C)(O/N=C(\C)CC)O/N=C(\C)CC
inactive: all assays above

CN(C)CCOC(=O)C(c1ccccc1)C1(O)CCCC1 (stereo not drawn)
inactive: all assays above

Cc1c(Cl)cccc1Cl
inactive: all assays above

N[C@@H](CSCCCO)C(=O)O
inactive: all assays above

C=C(C)c1cccc(C(C)(C)N=C=O)c1
inactive: all assays above

C[C@H]1[C@@H](c2ccccc2)NC(=O)N1C
inactive: all assays above

CCCCCCCCCCCCCCCCCCOCCO
inactive: all assays above

COC(=O)c1cc(Cl)cc(Cl)c1
inactive: all assays above

CC(C)COC(=O)c1ccccc1
not listed: [7] | Aromatase (Homo sapiens)
inactive: all other assays above

Cc1ccccc1C(N)=O
inactive: all assays above

OC[C@H]1O[C@@H](O[C@@H]2[C@@H](CO)O[C@](O)(CO)[C@H]2O)[C@H](O)[C@@H](O)[C@H]1O
inactive: all assays above

Cc1ccc(N)cc1S(=O)(=O)O
inactive: all assays above

NCCOCCN
inactive: all assays above

CC(S)C(C)S (stereo not drawn)
inactive: all assays above

O=C(O)[C@H](O)c1ccccc1
not listed: [7]
inactive: all other assays above

CC(=O)c1cc(C)oc1C
inactive: [1] | [2] | [3] | [5] | [9] | Aromatase (Homo sapiens)

CN(C)CC/C=C1/c2ccccc2COc2ccc(CC(=O)O)cc21
inactive: [1] | [2] | [3] | [5] | [9]

C=CCCCC
not listed: [7]
inactive: all other assays above

Cc1ccnc(N)c1
inactive: [1] | [2] | [3] | [5] | [9] | Aromatase (Homo sapiens)

CCCCCC/C=C/C(=O)OC
inactive: [1] | [2] | [3] | [5] | [9] | Aromatase (Homo sapiens)

CC(C)OC(=O)CCC(=O)OC(C)C
inactive: [1] | [2] | [3] | [5] | [9] | Aromatase (Homo sapiens)

COC(C)(OC)OC
not listed: [5]
inactive: all other assays above

C=CC/C=C/C
not listed: [7]
inactive: all other assays above
